Assay outcomes as filed in PubChem.
USP30 block: inhibitors of human USP30 deubiquitinase; Ubiquitin carboxyl-terminal hydrolase 30 (Homo sapiens), Q70CQ3; purified USP30, Ub-rhodamine cleavage fluorescence; inhibition, % at 25 µM; 5.3% of 47,000 active; AID 1645860, 2021
Target sequence (Q70CQ3 whole entry, looked up): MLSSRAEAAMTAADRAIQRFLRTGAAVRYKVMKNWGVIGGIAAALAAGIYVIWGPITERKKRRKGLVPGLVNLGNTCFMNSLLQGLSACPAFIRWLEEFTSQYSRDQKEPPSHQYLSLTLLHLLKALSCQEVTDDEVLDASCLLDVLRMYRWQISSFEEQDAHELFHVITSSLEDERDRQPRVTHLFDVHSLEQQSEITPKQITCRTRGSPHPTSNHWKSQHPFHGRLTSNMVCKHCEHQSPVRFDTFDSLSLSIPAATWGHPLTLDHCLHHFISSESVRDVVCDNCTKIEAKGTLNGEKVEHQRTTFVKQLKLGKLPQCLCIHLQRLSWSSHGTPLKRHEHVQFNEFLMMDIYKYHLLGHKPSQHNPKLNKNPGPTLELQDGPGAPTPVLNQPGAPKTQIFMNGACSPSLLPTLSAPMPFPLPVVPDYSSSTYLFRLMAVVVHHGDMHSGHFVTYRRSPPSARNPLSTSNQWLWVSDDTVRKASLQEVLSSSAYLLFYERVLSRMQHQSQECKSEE
USP17 inh: inhibitors of human USP17 deubiquitinase | purified USP17, Ub-rhodamine cleavage fluorescence, 3 h | inhibition, % at 50 µM | 6.5% of 47,000 active | AID 1645855, 2021
Hits are given with their value. The list is not random: actives were taken first. Their share in the collection is about 9.6%. Rule as the data show it: active = inhibition above about 30%; inactive = the rest.

`O=C(NCc1cccnc1)c1cnn2c(C(F)(F)F)cc(-c3ccccc3)nc12` gave USP30 block 64 and USP17 inh inactive.
O=C(CSc1nnc2[nH]c(=O)cc(-c3ccccc3)n12)NCC1CCCO1 (stereo not drawn) was read as USP30 block inactive and USP17 inh inactive.
`COc1ccc(NC(=O)Cc2ccc3ccccc3c2)c(OC)c1` gave USP30 block inactive and USP17 inh inactive.
Screening O=C(Nc1cccc2ccccc12)N1CCC(c2nc3c(nnn3Cc3ccc(F)cc3)c(=O)[nH]2)CC1 returned USP30 block 36 and USP17 inh 91.
O=c1[nH]c(C2CCN(S(=O)(=O)c3ccc(S(=O)(=O)NC4CC4)cc3)CC2)nc2c1nnn2Cc1cccc(Cl)c1 was read as USP30 block 42 and USP17 inh inactive.
Cc1nn(-c2ccc(F)cc2)cc1-c1noc(C(=O)NCc2ccco2)n1 was read as USP30 block inactive and USP17 inh inactive.
CC(OC(=O)c1c2c(nc3ccccc13)CCCC2)C(=O)Nc1ccc(N(C)C)cc1 (stereo not drawn) was read as USP30 block inactive and USP17 inh 40.
CN1CC(=O)N(C2CCNC2)Cc2c(NC3Cc4ccccc4C3)ncnc21 (stereo not drawn) was read as USP30 block inactive and USP17 inh 50.
CCC(=O)Nc1ccc(-c2csc(-c3ccccn3)n2)cc1 was read as USP30 block inactive and USP17 inh inactive.
Screening CC1Cc2ccccc2N1C(=O)CSc1nnc(-c2ccc3c(c2)OCCO3)n1C (stereo not drawn) returned USP30 block inactive and USP17 inh inactive.
`COCCN1CCC2(CC1)CC(NC(=O)C1(C#N)CC1)c1ccccc1O2` (stereo not drawn) gave USP30 block inactive and USP17 inh inactive.
`O=C(NCc1ccccc1Cl)c1ccc(N2C(=O)[C@@H]3Cc4ccccc4CN3C2=O)cc1` gave USP30 block inactive and USP17 inh inactive.
`O=C(Cn1c(=O)[nH]c2ccccc2c1=O)NC1CC1` gave USP30 block inactive and USP17 inh inactive.
Screening CCN(c1ccccc1)S(=O)(=O)c1nnc(NC(=O)COc2ccc(Cl)cc2)s1 returned USP30 block inactive and USP17 inh inactive.
`O=S(=O)(NC1CC1)c1ccc(S(=O)(=O)N2CCN3CCCC3C2)cc1` (stereo not drawn) gave USP30 block inactive and USP17 inh inactive.
For COc1cccc(S(=O)(=O)N2CCc3nc(C)nc(N4CCCC4)c3C2)c1 the results were USP30 block inactive and USP17 inh inactive.
Nc1nccc(-c2cccc(OCc3ccc(Cl)cc3Cl)c2)n1 was read as USP30 block inactive and USP17 inh inactive.
For O=S(=O)(c1ccc2nc(NC3CCCCC3)cnc2c1)N1CCCCC1 the results were USP30 block inactive and USP17 inh inactive.
COc1cc(/C=C/C(=O)OCC(=O)Nc2ccc([N+](=O)[O-])cc2OC)ccc1O was read as USP30 block 65.5.
Screening CC(=O)N1CCCCC[C@@H]2N(C(=O)c3cnn(C)c3)[C@H](c3ccccc3)C[C@@]21C returned USP30 block inactive and USP17 inh inactive.
O=C(Nc1ccc(F)cc1F)c1csc(-c2ccccc2)n1 was read as USP30 block inactive and USP17 inh 82.6.
For COc1cc2oc(=O)c(CC(=O)N3CCC[C@H]3C(=O)O)c(C)c2cc1Cl the results were USP30 block inactive and USP17 inh inactive.
For COc1ccc(CCc2nnc(-c3cnc4onc(C5CC5)c4c3)o2)cc1 the results were USP30 block inactive and USP17 inh inactive.
For O=C(CCn1c(=O)c2ccccc2n(Cc2cc(=O)n3ccccc3n2)c1=O)N1CC=C(c2ccccc2)CC1 the results were USP30 block inactive and USP17 inh inactive.
CC(C(=O)Nc1ccc2c(c1)OCCO2)N1CCN(c2ccc([N+](=O)[O-])cc2)CC1 (stereo not drawn) was read as USP30 block inactive and USP17 inh inactive.
Screening COC1=C(OC)C(=O)C(C/C=C(/C)CC/C=C(\C)CC/C=C(\C)CC/C=C(\C)CC/C=C(\C)CC/C=C(\C)CCC=C(C)C)=C(C)C1=O returned USP30 block inactive and USP17 inh inactive.
Cc1cc(NC(=O)Cn2c(=O)n(CCC(=O)N3CC=C(c4ccccc4)CC3)c(=O)c3ccccc32)n[nH]1 was read as USP30 block inactive and USP17 inh inactive.
COc1ccc2ncc(S(=O)(=O)c3ccc(Cl)cc3)c(N3CCCC3)c2c1 was read as USP30 block inactive and USP17 inh inactive.
`Cc1ccccc1-c1noc(-c2cccn(CC(=O)Nc3ccccc3F)c2=O)n1` gave USP30 block inactive and USP17 inh inactive.
For COc1ccc(-c2cc3c(=O)n(CC(=O)Nc4ccccc4Cl)ccn3n2)cc1 the results were USP30 block inactive and USP17 inh 55.
Screening Cc1ncncc1C(=O)N1CCCCC1c1nnc(-c2nccc3ccccc23)o1 (stereo not drawn) returned USP30 block inactive and USP17 inh inactive.
COc1cccc(CNC(=O)c2cnc3sc4c(n3c2=O)CCC4)c1 was read as USP30 block inactive and USP17 inh inactive.
O=C(NCc1cc(-c2ccc(Cl)cc2)on1)c1ccco1 was read as USP30 block inactive and USP17 inh inactive.
Cc1cccc(NC(=O)COc2cccc3ccc(N4CCC(C(N)=O)CC4)nc23)c1 was read as USP30 block inactive and USP17 inh 33.
`Brc1ccc(C2(c3nnc(-c4ccc5c(c4)OCCO5)o3)CCOCC2)cc1` gave USP30 block inactive and USP17 inh inactive.
Cc1c(C(=O)N2CCOCC2)cnn1-c1ccc(-c2nc(C(C)C)no2)cn1 was read as USP30 block inactive and USP17 inh inactive.
For O=C(Nc1nc(-c2ccccc2)ns1)c1ccccc1Cl the results were USP30 block inactive and USP17 inh inactive.
Screening Fc1ccccc1N1CCN(Cc2nc(-c3ccccc3)no2)CC1 returned USP30 block inactive and USP17 inh inactive.
For CCOc1cc2[nH]c(=O)n(Cc3ccc(C(=O)NCCCN4CCC(C)CC4)cc3)c(=O)c2cc1OCC the results were USP30 block 34.8 and USP17 inh inactive.
Cc1cc(C)cc(N2CC(C)Cn3c2nc2c3c(=O)n(CC(=O)OCc3ccccc3)c(=O)n2C)c1 (stereo not drawn) was read as USP30 block inactive and USP17 inh inactive.
For COc1ccc(C(=O)c2c[nH]c3ccccc3c2=O)cc1 the results were USP17 inh 32.4.
For O=C(COC(=O)C1(c2ccc(Cl)cc2)CCCC1)Nc1ccc2c(c1)OCO2 the results were USP30 block 48 and USP17 inh inactive.
Screening Cc1cccc(OCC(=O)N(c2nc3ccccc3s2)c2ccccc2C)c1 returned USP30 block inactive and USP17 inh inactive.
Screening O=C(O)CCC(=O)Nc1cccc(-c2nnc(-c3ccccc3)o2)c1 returned USP30 block 33 and USP17 inh inactive.
Screening CCCSc1nc(SCC(=O)Nc2ccccc2)c2c3c(sc2n1)COC(C)(C)C3 returned USP30 block inactive and USP17 inh inactive.
`O=C(Nc1ccc(S(=O)(=O)c2cccc(C(F)(F)F)c2)cc1)c1ccc(F)cc1` gave USP30 block 41.2 and USP17 inh inactive.
`Cn1c(=O)c2c(-c3ccc(C(C)(C)C)cc3)n(-c3cc4c(cc3O)CCCC4)cc2n(C)c1=O` gave USP30 block inactive and USP17 inh inactive.
Screening Cc1ccc(CN2CC(=O)N3Cc4[nH]c5ccccc5c4C[C@@H]3C2=O)cc1 returned USP30 block inactive and USP17 inh inactive.
CC(=O)CSc1nc2sc3c(c2c(=O)n1-c1ccccc1)CCCC3 was read as USP30 block 30.1 and USP17 inh inactive.
